From PubChem BioAssay
Gli-Sufu antag: antagonists of Gli-Sufu signaling; Sufu-KO-LIGHT fibroblasts, Gli luciferase reporter luminescence; inhibition, % at 5 µM; 340,000 tested, 0.74% active; AID 588413;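 active means inhibition above about 55%, limit read from the data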
H9c2 protect: modulators protecting cardiomyocytes from myocardial damage; AID 588492; 360,000 tested, 0.63% active; H9c2 cardiomyocytes, H2O2 injury protection, ATPLite, 2 h; protection from H2O2 cell death, % at 20 µM;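 active means compounds giving at least 50% protection of heart cells from peroxide-induced death in the single-dose screen, raw or plate-pattern-corrected value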
COUP-TFII inh: inhibitors of human COUP-TFII (NR2F2); P24468; 370,000 tested, 0.7% active; inhibition, % at 8.6 µM; HEK293T NGFI-A luciferase reporter, luminescence;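 active means inhibition above a per-plate cutoff, mean inhibition of test wells between control levels plus 3 SD, cut at about 38% in these data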;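 further: cells cotransfected with COUP-TFII expression vector driving the NGFI-A reporter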
Target sequence (P24468 whole entry, looked up): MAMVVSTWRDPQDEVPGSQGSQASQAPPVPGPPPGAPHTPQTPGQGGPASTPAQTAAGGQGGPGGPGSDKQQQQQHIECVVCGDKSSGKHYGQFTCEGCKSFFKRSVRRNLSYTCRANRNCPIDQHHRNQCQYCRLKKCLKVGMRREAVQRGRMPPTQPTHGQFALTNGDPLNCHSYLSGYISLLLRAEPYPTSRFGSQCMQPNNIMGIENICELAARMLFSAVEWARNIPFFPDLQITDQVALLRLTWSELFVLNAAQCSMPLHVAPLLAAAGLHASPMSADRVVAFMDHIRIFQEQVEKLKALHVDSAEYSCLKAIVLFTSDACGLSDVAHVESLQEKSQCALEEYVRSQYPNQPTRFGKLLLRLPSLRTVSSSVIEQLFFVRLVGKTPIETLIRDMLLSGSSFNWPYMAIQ
H9c2 TAG inh: reduces triacylglycerol accumulation in H9c2 cells; Nile Red lipid (TAG) fluorescence; cells loaded with 200 µM oleic acid; inhibition, % at 12.5 µM; 230,000 tested, 0.66% active;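 active means pattern-corrected inhibition of lipid staining of at least 50% with the nuclear-stain viability signal not falling by more than 50%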
697 NFkB inh: lowers PMA/ionomycin-induced NF-kB signal in 697 B cells; 697 B-cell NF-kB luciferase reporter, 16 h; inhibition, % at 4 µM; 330,000 tested, 0.33% active; AID 435022; in the data active means inhibition above about 35%
Jurkat NFkB inh: lowers PMA/ionomycin-induced NF-kB signal in Jurkat cells; 330,000 tested, 0.53% active; AID 435003; inhibition, % at 4 µM; PMA/ionomycin-induced NF-kB luciferase reporter, luminescence; in the data active means inhibition above about 50%
Jurkat NFkB conf: inhibitors of the PMA/ionomycin-induced NF-kB reporter in Jurkat cells, retest; shares compounds with Jurkat NFkB inh; Jurkat NF-kB luciferase, 16 h; inhibition, % at 4 µM; 2,700 tested, 27% active;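 active means inhibition reaching about 45% at 4 µM in either replicate, limit read from the data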
Hits are given with their value; – = inactive; · = not tested or not shown. In the library only some 2.6% were active in any assay of this set; here they are far more common.

SMILES	Gli-Sufu antag	H9c2 protect	COUP-TFII inh	H9c2 TAG inh	697 NFkB inh	Jurkat NFkB inh	Jurkat NFkB conf
Cc1cc(NS(=O)(=O)c2ccc(NC(=O)CSc3nnc(-c4cccnc4)n3-c3ccccc3)cc2)nc(C)n1	·	·	–	·	·	·	·
Cc1ccc(O)c(N=Nc2nccs2)c1	–	–	–	–	–	59	79
COc1ccc(N(C(=O)c2ccccc2C)S(=O)(=O)c2cccs2)cc1	–	–	–	·	–	66	–
Cc1ccc(C(=O)NN(C)c2nc3ccccc3nc2C(F)(F)F)cc1	–	–	–	–	–	56	–
Cc1ccc(C(=O)n2c3ccccc3c3ccccc32)cc1	–	–	–	–	–	54.3	–
COc1ccccc1C1=NOC(COc2ccc3c(C)cc(=O)oc3c2)C1 (stereo not drawn)	–	–	–	59	–	67	–
CCCCN1CCN(C2=Nc3ccccc3Sc3ccccc32)CC1	·	·	–	·	·	·	·
CCC(C)[C@H](NC(=O)[C@H](CC(C)C)NC(=O)OC(C)(C)C)C(=O)N[C@@H](Cc1ccccc1)C(=O)OC (stereo partly drawn)	·	·	–	·	·	·	·
COC(=O)C1C(=O)c2c([nH]c(C(=O)OC3CCCC3)c2C)CC1C (stereo not drawn)	–	–	–	–	–	–	–
CCOC(=O)N1CCC(NC(=O)c2ccc3c(c2)N=C(C)c2c(C)ccc(C)c2S3)CC1	–	–	–	·	–	65	56
NC(=Nc1cccc(F)c1)NC(=O)OCc1ccccc1	·	·	–	·	·	·	·
CC1=Nc2cc(C(=O)NCC3CCCO3)ccc2Sc2ccc(Br)cc21 (stereo not drawn)	–	–	–	–	–	52	–
CCOC(=O)[C@]12CCCC3=C1N(CCC3)C(=O)[C@@H](CC(=O)NCc1ccc(C)o1)C2	·	·	–	·	·	·	·
Nn1c(SCC(=O)Nc2ccc(OCc3ccccc3)cc2)nnc1-c1cc(-c2ccccc2)n[nH]1	·	·	–	·	·	·	·
Cc1cccc(C)c1NS(=O)(=O)c1ccc(-c2cnc(C3CC3)o2)cc1	57	–	–	·	–	59	64
Cc1nc2ccc(NC(=O)c3ccc(Cl)c(S(=O)(=O)N(C)c4ccccc4)c3)cc2s1	–	–	–	·	–	–	·
CC(C)Cc1ccc(C(C)C(N)=NCCc2ccccc2)cc1 (stereo not drawn)	–	–	–	·	–	50	–
CC(=O)c1ccc(Nc2ccc(-c3ccccc3F)nn2)cc1	–	–	–	–	–	–	–
O=C(C[C@H]1C/C=C\C[C@@H](Cc2ccc(F)cc2)C(=O)O[C@H](c2ccccc2)CNC1=O)N[C@@H](CO)Cc1ccccc1	–	–	–	–	–	–	·
COc1cc(/C=C2\SC(=Nc3ccccc3)N(CCc3c[nH]c4ccccc34)C2=O)ccc1OC(C)C(=O)O (stereo not drawn)	–	–	–	·	–	–	·
COC(CNC(=O)CCc1c(C)nc2c(c(C)nn2-c2ccc(C)cc2)c1C)OC	–	–	–	·	–	–	·
COc1cccc(CNc2nc(NC(C)C)nc3ccsc23)c1OC	·	–	–	–	·	·	·
COc1cc(C2C3=C(Nc4ncnn42)c2ccccc2CC3)cc(OC)c1OC (stereo not drawn)	–	–	–	·	–	75.4	60.8
CC(C)(C)c1ccc(C(=O)NCCc2ccccc2)cc1	·	–	–	·	–	–	–
COc1cccc(NC(=O)CSc2nnc(-c3ccc(C)cc3)o2)c1	–	–	–	–	–	–	–
SMILES	Gli-Sufu antag	H9c2 protect	COUP-TFII inh	H9c2 TAG inh	697 NFkB inh	Jurkat NFkB inh	Jurkat NFkB conf
COC(=O)c1cc(Cl)c(NC(=O)/C=C/c2ccc(OC)cc2)cc1OC	–	–	–	·	–	51.4	–
Cc1ccccc1C(=O)n1ccc2ccc(-c3ccc4ccn(Cc5ccc(C#N)cc5)c4c3)cc21	·	·	–	·	·	·	·
Cc1sc2ncnc(N3CCN(S(=O)(=O)c4ccc(Br)cc4)CC3)c2c1C	–	–	–	–	–	–	·
CCOc1ccccc1-n1c(CN2CCN(C(=O)c3ccco3)CC2)nc2ccccc2c1=O	–	–	–	·	–	95.3	–
COc1ccc(CN2CCC(CNC(=O)NC(C)C)CC2)cc1	·	·	–	·	·	·	·
Cc1cc(Sc2ccc([N+](=O)[O-])cn2)ccc1Br	–	–	–	–	–	62	–
COc1ccc(/C(C)=N/NC(=O)CNC(=O)c2cccnc2)cc1	–	–	–	·	–	–	·
COc1cc(C(=O)OCCc2cc3ccccc3c(=O)o2)cc(OC)c1OC	–	–	–	·	–	58.2	57.8
C=CC(=O)NC1CCCCN(C(C)C)C1=O (stereo not drawn)	·	·	–	·	·	·	·
CCOC(=O)c1c(-c2ccc(-c3ccccc3)cc2)csc1NC(=O)CNCCN(C)C	–	–	–	·	–	51.6	–
CC(=O)Nc1cc(-c2nn(C)c(=O)c3ccccc23)ccc1N1CCCCC1	–	–	–	·	–	–	·
COc1cc2c(c(OC)c1OC)-c1ccc(OC)c(=O)cc1C(NC(C)=O)CC2 (stereo not drawn)	–	–	–	·	–	63	60
CCCCN(C)S(=O)(=O)c1ccc2[nH]c(=O)oc2c1	·	·	–	·	·	·	·
C[C@@H]1COc2cc(N3CCSCC3)ccc2S(=O)(=O)N1C	·	·	–	·	·	·	·
COc1ccc(N=Nc2cc(C)ccc2O)cc1	–	–	–	–	–	–	–
CC(=O)n1cc(N(C(=O)CCl)c2ccccc2)c2ccccc21	–	–	–	65	–	72	–
Cc1cccnc1NC(=S)NC(=O)c1cccs1	–	–	–	·	–	–	–
Cc1ccccc1S(=O)(=O)Cc1ccc(C(=O)N2CCN(c3cccc(C)c3C)CC2)o1	–	–	–	·	–	51	–
O=C(Nc1ccc(C(F)(F)F)cc1)OC1CCC12CCC(c1ccccc1)CC2 (stereo not drawn)	·	·	–	·	·	·	·
COc1ccc(S(=O)Cc2ccc(C(=O)N3CCN(c4cccc(C)c4C)CC3)o2)cc1 (stereo not drawn)	–	–	·	·	–	51	–
COc1cc(Nc2ncc3c(n2)CCN(C(=O)Nc2ccc(C(C)C)cc2)C3)cc(OC)c1OC	·	–	–	–	·	·	·
COc1ccc(C=NNC(=S)NC23CC4CC(CC(C4)C2)C3)cc1OC	–	–	–	–	·	·	·
Cc1cc(-n2c(C)cc(C(=O)CSc3nc(N)cc(=O)[nH]3)c2C)no1	–	–	–	–	–	–	·
COc1ccc(C2=NOC(COc3ccc4c(C)cc(=O)oc4c3)C2)c(OC)c1 (stereo not drawn)	–	–	–	–	–	51	–
CN(C)CCCNc1cc(O)c2ncccc2c1	–	–	–	–	–	56	–
